# Activity calls are given as the source filed them.
# Assays:
# [1] = system: Plasmodium falciparum Sir2 (PF13_0152, Sir2A); assay: pfSir2 binders on small-molecule microarrays, primary screen, biochemical, small-molecule microarray, 635 nm fluorescence (AID 1098); conditions: small-molecule microarray binding, fluorescence 635 nm; higher = more signal;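 note: score merges spot fluorescence intensity with its signal-to-noise ratio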
# [2] = small-molecule microarray binders of probe aDKK1, primary screen, biochemical, biotinylated probe, 635/667 nm fluorescence (AID 1099); conditions: higher = more signal;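 note: score merges 667nm spot fluorescence with signal to noise across triplicate slides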
# [3] = small-molecule microarray binders of probe aCHRDL2, primary screen, biochemical, biotinylated probe, 635/667 nm fluorescence (AID 1100); conditions: higher = more signal
# [4] = splicing luciferase reporter signal modulators, primary screen, spliceosome inhibition project, cell-based, HEK293, splice +/- reporter (AID 1101); conditions: luminescence, 24 h, higher = more signal, called active from +8 up or from −8 down;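 note: HEK293 cells carrying a splicing-competent luciferase reporter gene; test concentration not given here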
# [5] = biological target: Fibroblast growth factor 10 (Homo sapiens) (UniProt O15520); assay: FGF10 binders on small-molecule microarrays, primary screen, biochemical, small-molecule microarray, 635 nm fluorescence (AID 1102); conditions: FGF10 binding, fluorescence 635 nm, higher = more signal
# Chain of Fibroblast growth factor 10 (Homo sapiens) (O15520 whole entry, looked up): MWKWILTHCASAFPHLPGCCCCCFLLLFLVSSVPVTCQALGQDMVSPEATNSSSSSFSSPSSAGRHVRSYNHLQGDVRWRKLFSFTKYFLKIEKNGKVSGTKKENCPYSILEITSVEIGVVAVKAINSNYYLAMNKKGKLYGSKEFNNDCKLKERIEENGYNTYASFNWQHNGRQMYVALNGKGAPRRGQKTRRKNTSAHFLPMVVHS
# [6] = system: glycogen synthase kinase-3 (GSK3A per assay name; protocol says GSK3B); assay: GSK3 binders on small-molecule microarrays, primary screen, biochemical, small-molecule microarray, 635 nm fluorescence, GSK3A (AID 1103); conditions: small-molecule microarray binding, fluorescence 635 nm; higher = more signal; note: the record names both GSK3A and GSK3B
# [7] = biological target: Epidermal growth factor receptor (Homo sapiens) (UniProt P00533); assay: EGFR binders on small-molecule microarrays, primary screen, biochemical, small-molecule microarray, 635 nm fluorescence (AID 1104); conditions: EGFR binding, higher = more signal;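 note: score merges 667 nm emission intensity with spot signal to noise over triplicate slides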
# Chain of Epidermal growth factor receptor (Homo sapiens) (P00533 whole entry, looked up): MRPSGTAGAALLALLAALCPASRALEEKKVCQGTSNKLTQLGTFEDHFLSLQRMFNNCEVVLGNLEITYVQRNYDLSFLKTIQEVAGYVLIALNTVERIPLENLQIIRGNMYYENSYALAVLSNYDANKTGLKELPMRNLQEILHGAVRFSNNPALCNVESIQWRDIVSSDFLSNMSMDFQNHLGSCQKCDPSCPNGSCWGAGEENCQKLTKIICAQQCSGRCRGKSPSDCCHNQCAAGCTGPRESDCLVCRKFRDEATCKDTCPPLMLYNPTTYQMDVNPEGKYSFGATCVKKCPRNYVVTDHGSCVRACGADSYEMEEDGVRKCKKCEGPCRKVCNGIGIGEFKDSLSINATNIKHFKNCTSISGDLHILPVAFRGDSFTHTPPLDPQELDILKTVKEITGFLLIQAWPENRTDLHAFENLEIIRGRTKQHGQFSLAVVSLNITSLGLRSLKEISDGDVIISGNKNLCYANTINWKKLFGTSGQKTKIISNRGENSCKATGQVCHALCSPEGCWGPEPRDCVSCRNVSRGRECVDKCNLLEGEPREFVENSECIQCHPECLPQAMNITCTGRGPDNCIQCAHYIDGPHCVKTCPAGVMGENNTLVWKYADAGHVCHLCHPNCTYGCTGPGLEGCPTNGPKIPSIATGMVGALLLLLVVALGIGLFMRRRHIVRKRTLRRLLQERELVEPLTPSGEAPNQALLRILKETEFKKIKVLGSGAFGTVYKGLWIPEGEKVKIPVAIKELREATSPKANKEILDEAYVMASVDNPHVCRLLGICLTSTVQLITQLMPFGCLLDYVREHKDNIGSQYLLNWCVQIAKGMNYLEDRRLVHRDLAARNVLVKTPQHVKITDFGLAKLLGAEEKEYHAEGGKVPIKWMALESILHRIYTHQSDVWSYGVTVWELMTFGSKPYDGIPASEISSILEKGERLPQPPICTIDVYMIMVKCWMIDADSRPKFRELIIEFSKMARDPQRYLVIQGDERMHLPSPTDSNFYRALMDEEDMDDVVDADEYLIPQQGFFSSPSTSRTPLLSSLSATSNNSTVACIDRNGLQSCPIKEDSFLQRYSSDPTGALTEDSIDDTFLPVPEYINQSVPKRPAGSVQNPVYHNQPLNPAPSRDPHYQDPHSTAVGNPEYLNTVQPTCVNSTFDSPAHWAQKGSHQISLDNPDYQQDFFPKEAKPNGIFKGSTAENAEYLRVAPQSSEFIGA
# [8] = biological target: Follistatin-related protein 3 (Homo sapiens) (UniProt O95633); assay: FSTL3 binders on small-molecule microarrays, primary screen, biochemical, small-molecule microarray, 635 nm fluorescence (AID 1105); conditions: FSTL3 binding, higher = more signal;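 note: score merges emission near 667 nm and signal to noise per printed spot across three slides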
# Chain of Follistatin-related protein 3 (Homo sapiens) (O95633 whole entry, looked up): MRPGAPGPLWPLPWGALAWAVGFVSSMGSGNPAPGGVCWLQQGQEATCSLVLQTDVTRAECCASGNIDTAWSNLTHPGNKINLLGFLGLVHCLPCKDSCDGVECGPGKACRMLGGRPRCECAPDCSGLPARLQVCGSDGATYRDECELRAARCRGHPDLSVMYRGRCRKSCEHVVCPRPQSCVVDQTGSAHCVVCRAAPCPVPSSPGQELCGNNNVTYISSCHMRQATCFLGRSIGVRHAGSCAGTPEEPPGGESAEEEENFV
# [9] = biological target: Dickkopf-related protein 1 (Homo sapiens) (UniProt O94907); assay: DKK1 binders on small-molecule microarrays, primary screen, biochemical, small-molecule microarray, 635 nm fluorescence scan (AID 1106); conditions: DKK1 binding, higher = more signal;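 note: score merges emission near 667 nm with signal to noise over three replicate slides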
# Chain of Dickkopf-related protein 1 (Homo sapiens) (O94907 whole entry, looked up): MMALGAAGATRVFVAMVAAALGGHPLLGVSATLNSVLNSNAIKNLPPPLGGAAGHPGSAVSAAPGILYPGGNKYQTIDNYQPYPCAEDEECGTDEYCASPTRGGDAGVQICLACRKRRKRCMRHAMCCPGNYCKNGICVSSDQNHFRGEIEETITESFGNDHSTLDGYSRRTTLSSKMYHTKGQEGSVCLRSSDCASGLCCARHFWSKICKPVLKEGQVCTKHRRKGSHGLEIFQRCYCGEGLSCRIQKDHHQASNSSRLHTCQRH
# [10] = system: Inhibin beta A chain (activin A); assay: INHBA (activin A) binders on microarrays, primary screen, biochemical, small-molecule microarray, 635 nm fluorescence scan (AID 1107); conditions: small-molecule microarray binding, higher = more signal;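 note: mouse activin A protein probed at 4.33 µg/mL on printed slides; score merges bound-protein fluorescence near 667 nm with spot signal-to-noise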
# [11] = system: Human papillomavirus type 1a protein E7 (residues 44-93); assay: HPV1a E7 fragment binders on microarrays, primary screen, biochemical, small-molecule microarray, residues 44-93, 635 nm fluorescence (AID 1108); conditions: small-molecule microarray binding, fluorescence 635 nm; higher = more signal;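 note: E7 fragment applied at 1 µg/mL in TBST for 1 h at 4 C; score combines spot fluorescence with its signal to noise ratio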
# [12] = modulators of HCV replicon luciferase signal, primary screen, HCV replication inhibitor project, Huh7 cells, luciferase reporter (AID 1109); conditions: 48 h, higher = more signal;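 note: huh7 hepatoma cells harbouring a luciferase neomycin HCV replicon reporter; luciferase luminescence as measure of HCV replicon replication; test concentration not given here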
# [13] = biological target: Left-right determination factor 2 (Homo sapiens) (UniProt O00292); assay: LEFTY2 binders on small-molecule microarrays, primary screen, biochemical, small-molecule microarray, 635 nm fluorescence scan (AID 1110); conditions: LEFTY2 binding, higher = more signal
# Chain of Left-right determination factor 2 (Homo sapiens) (O00292 whole entry, looked up): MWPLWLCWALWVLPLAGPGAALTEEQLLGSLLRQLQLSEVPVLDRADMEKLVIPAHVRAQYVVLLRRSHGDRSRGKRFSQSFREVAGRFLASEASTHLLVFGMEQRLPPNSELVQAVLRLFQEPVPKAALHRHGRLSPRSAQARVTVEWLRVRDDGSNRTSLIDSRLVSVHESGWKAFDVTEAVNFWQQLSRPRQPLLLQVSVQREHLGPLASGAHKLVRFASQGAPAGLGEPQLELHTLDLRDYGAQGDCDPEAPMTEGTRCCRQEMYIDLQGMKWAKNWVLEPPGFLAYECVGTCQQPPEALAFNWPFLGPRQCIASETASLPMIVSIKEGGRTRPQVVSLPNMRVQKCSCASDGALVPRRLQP
# [14] = biological target: Calmodulin-1 (Homo sapiens) (UniProt P0DP23); assay: CALM1 binders on microarrays, EGTA buffer, profiling panel, biochemical, small-molecule microarray, Cy5-labelled CALM1 (AID 1111); conditions: Cy5-CALM1 binding fluorescence, higher = more signal;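 note: labelled calmodulin applied in Tris saline Tween buffer holding calcium plus EGTA and DTT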
# [15] = biological target: Calmodulin-1 (Homo sapiens) (UniProt P0DP23); assay: calcium-bound CALM1 binders on microarrays, profiling panel, artefact control for SMM control-protein annotation, biochemical, small-molecule microarray, Cy5-labelled CALM1, plus calcium (AID 1112); conditions: Cy5-CALM1 binding fluorescence, higher = more signal;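 note: score merges spot fluorescence with signal to noise from triplicate slides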
# [16] = small-molecule microarray binders of probe aWnt5a, primary screen, biochemical, biotinylated probe, 635/667 nm fluorescence (AID 1113); conditions: higher = more signal;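 note: score merges 667 nm fluorescence intensity with signal-to-noise per printed feature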
# [17] = small-molecule microarray binders of probe aShh, primary screen, biochemical, biotinylated probe, 635/667 nm fluorescence (AID 1114); conditions: higher = more signal;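 note: probe is biotin-labelled aShh protein from a stem cell growth factor screen; measures binding of labelled protein to compounds printed on the slide; score merges feature fluorescence at 667 nm with signal-to-noise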
# [18] = small-molecule microarray binders of probe aNog, primary screen, biochemical, biotinylated probe, 635/667 nm fluorescence (AID 1115); conditions: higher = more signal;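 note: probe is biotinylated aNog protein used at 0.15 µg/mL for 1 h at 4 C; z-score combines 667 nm fluorescence of each spot with its signal to noise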
# [19] = biological target: Torsin-1A-interacting protein 1 (Homo sapiens) (UniProt Q5JTV8); assay: LAP1 binders from COS7 cell lysate, primary screen, small-molecule microarray, 635/667 nm fluorescence (AID 1116); conditions: COS7-hLAP1 lysate binding, 635 nm fluorescence, higher = more signal
# Chain of Torsin-1A-interacting protein 1 (Homo sapiens) (Q5JTV8 whole entry, looked up): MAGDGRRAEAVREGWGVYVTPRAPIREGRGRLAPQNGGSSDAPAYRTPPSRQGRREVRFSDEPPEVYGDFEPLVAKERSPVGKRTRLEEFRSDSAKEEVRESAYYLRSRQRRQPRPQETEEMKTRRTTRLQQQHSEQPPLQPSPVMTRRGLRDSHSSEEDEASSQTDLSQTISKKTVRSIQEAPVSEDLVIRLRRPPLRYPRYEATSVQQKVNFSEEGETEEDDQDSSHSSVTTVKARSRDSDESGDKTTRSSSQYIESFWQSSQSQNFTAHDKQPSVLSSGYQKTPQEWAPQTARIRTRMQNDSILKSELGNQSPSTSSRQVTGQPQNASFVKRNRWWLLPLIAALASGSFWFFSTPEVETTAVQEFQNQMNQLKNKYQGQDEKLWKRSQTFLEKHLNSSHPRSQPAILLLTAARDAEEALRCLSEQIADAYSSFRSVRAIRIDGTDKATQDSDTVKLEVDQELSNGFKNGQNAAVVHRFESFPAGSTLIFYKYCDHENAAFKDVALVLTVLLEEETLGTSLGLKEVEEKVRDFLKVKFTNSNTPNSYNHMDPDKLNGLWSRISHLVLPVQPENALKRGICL
# [20] = biological target: Alpha-bungarotoxin (Bungarus multicinctus) (UniProt P60615); assay: alpha-bungarotoxin binders on microarray, profiling panel, artefact control for SMM control protein annotation, biochemical, small-molecule microarray, Alexa647 label, 635/667 nm fluorescence (AID 1117); conditions: alpha-BTX-A647 binding fluorescence, higher = more signal
# Chain of Alpha-bungarotoxin (Bungarus multicinctus) (P60615 whole entry, looked up): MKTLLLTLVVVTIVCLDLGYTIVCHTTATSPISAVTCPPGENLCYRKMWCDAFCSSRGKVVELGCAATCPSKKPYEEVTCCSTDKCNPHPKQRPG
compound,measurement,setting,value
CC(C)C(=C=CC[C@H](O)c1ccc(OCCO)cc1)C[C@H](O)COCc1ccccc1,composite z-score,[1],1.12
same,composite z-score,[2],-0.0067
same,composite z-score,[3],-0.226
same,z-score,[4],-0.642 (inactive)
same,composite z-score,[5],0.498
same,composite z-score,[6],0.653
same,composite z-score,[7],-0.445
same,composite z-score,[8],0.421
same,composite z-score,[9],0.141
same,composite z-score,[10],1.42
same,composite z-score,[11],0.162
same,z-score,[12],-1.87
same,composite z-score,[13],-0.022
same,composite z-score,[14],0.59
same,composite z-score,[15],-0.627
same,composite z-score,[16],-0.0403
same,composite z-score,[17],0.0469
same,composite z-score,[18],0.217
same,composite z-score,[19],0.833
same,composite z-score,[20],1.07
O=C1c2ccccc2[C@](Cc2ccccc2I)(C(=O)O)[C@H](c2ccc(CO)cc2)N1Cc1ccccc1Cl,composite z-score,[1],0.96
same,composite z-score,[2],0.815
same,composite z-score,[3],1.06
same,z-score,[4],0.0252 (inactive)
same,composite z-score,[5],0.235
same,composite z-score,[6],-0.0679
same,composite z-score,[7],-0.197
same,composite z-score,[8],0.521
same,composite z-score,[9],0.697
same,composite z-score,[10],0.623
same,composite z-score,[11],1.15
same,z-score,[12],-0.219
same,composite z-score,[13],-0.0287
same,composite z-score,[14],1.56
same,composite z-score,[15],0.586
same,composite z-score,[16],-0.163
same,composite z-score,[17],-0.189
same,composite z-score,[18],0.195
same,composite z-score,[19],0.957
same,composite z-score,[20],2.29
COC(=O)C1=CC(CCCO)=CC(C2CC2)N(Cc2cc3c(cc2Br)OCO3)C=C1C(=O)OC (stereo not given),composite z-score,[1],1.57
same,composite z-score,[2],1.03
same,composite z-score,[3],1.14
same,z-score,[4],-0.575 (inactive)
same,composite z-score,[5],0.0344
same,composite z-score,[6],0.194
same,composite z-score,[7],-0.482
same,composite z-score,[8],0.0154
same,composite z-score,[9],0.47
same,composite z-score,[10],0.945
same,composite z-score,[11],1.36
same,z-score,[12],-0.164
same,composite z-score,[13],-0.998
same,composite z-score,[14],2.27
same,composite z-score,[15],0.67
same,composite z-score,[16],-0.0269
same,composite z-score,[17],0.0141
same,composite z-score,[18],0.842
same,composite z-score,[19],3.07
same,composite z-score,[20],1.97
CCOC(=O)C[C@H]1[C@H](OC(=O)c2ccc(-c3ccccc3)cc2)[C@@H](NC(=O)c2ccccc2)c2cc(OCCCO)ccc2N1C(=O)c1ccccc1,composite z-score,[1],0.204
same,composite z-score,[2],0.462
same,composite z-score,[3],0.47
same,z-score,[4],-2.01 (inactive)
same,composite z-score,[5],0.767
same,composite z-score,[6],0.66
same,composite z-score,[7],-0.0664
same,composite z-score,[8],0.235
same,composite z-score,[9],-0.188
same,composite z-score,[10],-0.649
same,composite z-score,[11],1.11
same,z-score,[12],-1.58
same,composite z-score,[13],0.394
same,composite z-score,[14],2.04
same,composite z-score,[15],1.2
same,composite z-score,[16],-0.0718
same,composite z-score,[17],0.275
same,composite z-score,[18],0.165
same,composite z-score,[19],0.67
same,composite z-score,[20],1.09
COc1ccc([Si](C)(C)[C@@H]2[C@@H](CC(=O)N3CCC[C@H]3CO)O[C@]3(C(=O)N(Cc4ccc(N5CCC5=O)cc4)c4ccccc43)[C@H]2C)cc1,composite z-score,[1],1.22
same,composite z-score,[2],0.123
same,composite z-score,[3],0.0655
same,z-score,[4],-0.473 (inactive)
same,composite z-score,[5],0.61
same,composite z-score,[6],0.398
same,composite z-score,[7],0.35
same,composite z-score,[8],0.489
same,composite z-score,[9],0.33
same,composite z-score,[10],0.194
same,composite z-score,[11],0.196
same,z-score,[12],-1.96
same,composite z-score,[13],0.499
same,composite z-score,[14],0.593
same,composite z-score,[15],0.343
same,composite z-score,[16],-0.124
same,composite z-score,[17],0.257
same,composite z-score,[18],0.241
same,composite z-score,[19],0.303
same,composite z-score,[20],0.428
C[C@@H](OCc1ccccc1)C1NC(=O)[C@@]23C(=O)N[C@@H](Cc4ccccc4)C2[C@H](C)[C@@]2(C)O[C@H]2C3/C=C/C/C=C\CNC(=O)[C@@H]2CCCN2C1=O (stereo not given in full),composite z-score,[1],-0.381
same,composite z-score,[2],-0.308
same,composite z-score,[3],-0.39
same,z-score,[4],0.253 (inactive)
same,composite z-score,[5],0.097
same,composite z-score,[6],-0.616
same,composite z-score,[7],-0.324
same,composite z-score,[8],0.819
same,composite z-score,[9],0.34
same,composite z-score,[10],1.75
same,composite z-score,[11],-2.3
same,z-score,[12],-1.06
same,composite z-score,[13],-0.0437
same,composite z-score,[14],-1.46
same,composite z-score,[15],-1.23
same,composite z-score,[16],-0.197
same,composite z-score,[17],-0.138
same,composite z-score,[18],-0.247
same,composite z-score,[19],-0.417
same,composite z-score,[20],-0.236

# Source: PubChem BioAssay
